Measurements reported in PubChem BioAssay AID1159580 (chemical genetic matrix, 2015).
The campaign covered roughly 5,500 compounds. About 2,000 (36%) were called active. Roughly 18% stayed inconclusive and do not appear here. No stated cut-off is given here; in the data, active means normalized growth mostly below about 0.91 (no sharp cut-off); inconclusive means no clear call, values can overlap the other calls; inactive means mostly above about 0.92. Some of the results follow.

Test: chemical genetic growth profiling, strain panel (AID 1159580);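 further: tested at 20 µM; growth read once vehicle control cultures reached saturation at 30 °C; 1 = growth at the plate median or of vehicle wells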
Details: growth OD

Measured: normalized growth

Nc1ccc(S(=O)(=O)Nc2cnc3ccccc3n2)cc1
inactive: S. cerevisiae deletion strains, locus YJR075W, strain HOC1, stronger effect = lower value 0.982 | S. cerevisiae deletion strains, locus YKL009W, strain mrt4, stronger effect = lower value 0.971 | S. cerevisiae deletion strains, locus YKL068W, stronger effect = lower value 0.985 | S. cerevisiae deletion strains, locus YKL085W, strain MDH1 (second series), stronger effect = lower value 0.98 | S. cerevisiae deletion strains, locus YKL085W, strain MDH1, stronger effect = lower value 0.98 | S. cerevisiae deletion strains, locus YKL160W, strain elf1, stronger effect = lower value 1.01 | S. cerevisiae deletion strains, locus YKL190W, strain CNB1, stronger effect = lower value 0.976 | S. cerevisiae deletion strains, locus YKR001C, strain vps1, stronger effect = lower value 0.969 | S. cerevisiae deletion strains, locus YKR026C, strain gcn3, stronger effect = lower value 1.02 | S. cerevisiae deletion strains, locus YKR091W, strain srl3, stronger effect = lower value 1.01 | S. cerevisiae deletion strains, locus YLL001W, strain dnm1, stronger effect = lower value 1.02 | S. cerevisiae deletion strains, locus YLL026W, stronger effect = lower value 1.01 | S. cerevisiae deletion strains, locus YLL041C, strain sdh2, stronger effect = lower value 1 | S. cerevisiae deletion strains, locus YLR027C, strain aat2, stronger effect = lower value 1.01 | S. cerevisiae deletion strains, locus YLR039C, strain RIC1, stronger effect = lower value 0.959 | S. cerevisiae deletion strains, locus YLR058C, strain SHM2, stronger effect = lower value 0.971 | S. cerevisiae deletion strains, locus YLR102C, strain apc9, stronger effect = lower value 0.992 | S. cerevisiae deletion strains, locus YLR113W, strain HOG1, stronger effect = lower value 0.967 | S. cerevisiae deletion strains, locus YLR221C, strain rsa3, stronger effect = lower value 0.995 | S. cerevisiae deletion strains, locus YLR258W, strain gsy2, stronger effect = lower value 1.01 | S. cerevisiae deletion strains, locus YLR262C, strain YPT6 (second series), stronger effect = lower value 1.02 | S. cerevisiae deletion strains, locus YLR262C, strain YPT6, stronger effect = lower value 0.964 | S. cerevisiae deletion strains, locus YLR268W, strain sec22, stronger effect = lower value 0.904 | S. cerevisiae deletion strains, locus YLR320W, strain mms22, stronger effect = lower value 1.01 | S. cerevisiae deletion strains, locus YLR330W, strain CHS5, stronger effect = lower value 0.995 | S. cerevisiae deletion strains, locus YLR342W, strain FKS1 (second series), stronger effect = lower value 1.02 | S. cerevisiae deletion strains, locus YLR342W, strain FKS1, stronger effect = lower value 1.01 | S. cerevisiae deletion strains, locus YLR357W, strain rsc2, stronger effect = lower value 0.995 | S. cerevisiae deletion strains, locus YLR370C, strain arc18, stronger effect = lower value 1.03 | S. cerevisiae deletion strains, locus YLR371W, strain rom2, stronger effect = lower value 0.984 | S. cerevisiae deletion strains, locus YLR384C, strain iki3, stronger effect = lower value 1.01 | S. cerevisiae deletion strains, locus YLR418C, strain cdc73, stronger effect = lower value 0.979 | S. cerevisiae deletion strains, locus YML016C, strain PPZ1, stronger effect = lower value 0.996 | S. cerevisiae deletion strains, locus YML032C, strain rad52, stronger effect = lower value 0.979 | S. cerevisiae deletion strains, locus YML120C, strain ndi1, stronger effect = lower value 1.02 | S. cerevisiae deletion strains, locus YML124C, strain tub3, stronger effect = lower value 0.978 | S. cerevisiae deletion strains, locus YMR058W, strain fet3, stronger effect = lower value 1.02 | S. cerevisiae deletion strains, locus YMR078C, strain ctf18, stronger effect = lower value 0.974 | S. cerevisiae deletion strains, locus YMR125W, strain sto1, stronger effect = lower value 1.03 | S. cerevisiae deletion strains, locus YMR129W, stronger effect = lower value 1.02 | S. cerevisiae deletion strains, locus YMR205C, strain PFK2, stronger effect = lower value 1.02 | S. cerevisiae deletion strains, locus YMR223W, strain ubp8, stronger effect = lower value 1 | S. cerevisiae deletion strains, locus YMR231W, strain pep5, stronger effect = lower value 1.01 | S. cerevisiae deletion strains, locus YMR263W, strain SAP30, stronger effect = lower value 0.978 | S. cerevisiae deletion strains, locus YMR307W, strain GAS1, stronger effect = lower value 1.1 | S. cerevisiae deletion strains, locus YNL067W, strain RPL9B, stronger effect = lower value 0.977 | S. cerevisiae deletion strains, locus YNL071W, strain lat1, stronger effect = lower value 1.02 | S. cerevisiae deletion strains, locus YNL153C, strain GIM3, stronger effect = lower value 0.962 | S. cerevisiae deletion strains, locus YNL183C, strain NPR1, stronger effect = lower value 0.921 | S. cerevisiae deletion strains, locus YNL209W, strain ssb2, stronger effect = lower value 1.02 | S. cerevisiae deletion strains, locus YNL233W, strain BNI4, stronger effect = lower value 0.984 | S. cerevisiae deletion strains, locus YNL248C, strain rpa49, stronger effect = lower value 1.02 | S. cerevisiae deletion strains, locus YNL250W, strain rad50, stronger effect = lower value 0.98 | S. cerevisiae deletion strains, locus YNL271C, strain bni1, stronger effect = lower value 0.985 | S. cerevisiae deletion strains, locus YNL298W, strain CLA4, stronger effect = lower value 0.988 | S. cerevisiae deletion strains, locus YNL307C, strain MCK1, stronger effect = lower value 0.983 | S. cerevisiae deletion strains, locus YNL322C, strain KRE1 (second series), stronger effect = lower value 0.997 | S. cerevisiae deletion strains, locus YNL322C, strain KRE1, stronger effect = lower value 0.992 | S. cerevisiae deletion strains, locus YNR049C, strain mso1, stronger effect = lower value 1.01 | S. cerevisiae deletion strains, locus YNR052C, strain pop2, stronger effect = lower value 0.987 | S. cerevisiae deletion strains, locus YOL006C, strain TOP1, stronger effect = lower value 0.997 | S. cerevisiae deletion strains, locus YOL012C, strain htz1 1.64 | S. cerevisiae deletion strains, locus YOL147C, strain pex11, stronger effect = lower value 0.988 | S. cerevisiae deletion strains, locus YOR001W, strain rrp6, stronger effect = lower value 1.02 | S. cerevisiae deletion strains, locus YOR061W, strain CKA2, stronger effect = lower value 0.961 | S. cerevisiae deletion strains, locus YOR069W, strain VPS5, stronger effect = lower value 0.995 | S. cerevisiae deletion strains, locus YOR070C, strain gyp1, stronger effect = lower value 1.01 | S. cerevisiae deletion strains, locus YOR080W, strain dia2, stronger effect = lower value 1.02 | S. cerevisiae deletion strains, locus YOR083W, strain WHI5, stronger effect = lower value 0.99 | S. cerevisiae deletion strains, locus YOR106W, strain vam3, stronger effect = lower value 1.03 | S. cerevisiae deletion strains, locus YOR136W, strain idh2, stronger effect = lower value 0.98 | S. cerevisiae deletion strains, locus YOR144C, strain elg1, stronger effect = lower value 0.977 | S. cerevisiae deletion strains, locus YOR184W, strain ser1, stronger effect = lower value 0.98 | S. cerevisiae deletion strains, locus YOR231W, strain MKK1, stronger effect = lower value 0.975 | S. cerevisiae deletion strains, locus YOR265W, strain rbl2, stronger effect = lower value 1.01 | S. cerevisiae deletion strains, locus YOR270C, strain vph1, stronger effect = lower value 1.02 | S. cerevisiae deletion strains, locus YOR290C, strain snf2, stronger effect = lower value 0.998 | S. cerevisiae deletion strains, locus YOR316C, strain cot1, stronger effect = lower value 0.969 | S. cerevisiae deletion strains, locus YPL051W, strain arl3, stronger effect = lower value 1 | S. cerevisiae deletion strains, locus YPL055C, strain LGE1, stronger effect = lower value 0.94 | S. cerevisiae deletion strains, locus YPL078C, strain atp4, stronger effect = lower value 1.02 | S. cerevisiae deletion strains, locus YPL106C, strain sse1, stronger effect = lower value 1.03 | S. cerevisiae deletion strains, locus YPL240C, strain hsp82, stronger effect = lower value 1.02 | S. cerevisiae deletion strains, locus YPL256C, strain CLN2, stronger effect = lower value 0.96 | S. cerevisiae deletion strains, locus YPR119W, strain clb2, stronger effect = lower value 0.986 | S. cerevisiae deletion strains, locus YPR141C, strain kar3, stronger effect = lower value 0.972 | S. cerevisiae deletion strains, locus YPR163C, strain tif3, stronger effect = lower value 0.989 | S. cerevisiae deletion strains, locus YPR167C, strain met16, stronger effect = lower value 0.987 | S. cerevisiae deletion strains, strain wtn01, stronger effect = lower value 0.991 | S. cerevisiae strains, strain wild type, stronger effect = lower value 0.986
